Drawing on PubChem BioAssay AID2314 (National Center for Advancing Translational Sciences (NCATS), 2010), this text covers max response for 98 compounds.

About 37,000 (12%) of roughly 300,000 compounds were called active. Cut-off read from the data, not from the text of the source: active = max response mostly above about 13% (no sharp cut-off); inactive = mostly below about 14%. Only a selection was taken, and actives are over-represented in it overall.

A short description of this assay: Cycloheximide Counterscreen for Small Molecule Inhibitors of Shiga Toxin. Note: read at 38.3 µM for the half of the compounds with a filed dose; 0% is about no effect. To be noted: cell reporter, cycloheximide protein synthesis inhibition counterscreen; active compounds read high. In general terms: A counterscreen serves to expose hits that act by an unwanted route or on another target.
With `Cc1ccc(C(=O)CSc2nnc(Cn3nnc4ccccc43)n2C)cc1`, the max response was -0.925% (inactive).

Take `O=C1CSC(=S)N1/N=C/c1ccc(O)c([N+](=O)[O-])c1`: the max response was 2.96% (inactive).

As for `O=C(NC(=S)Nc1ccc(Cl)c(C(=O)O)c1)c1cncc(Br)c1`, the max response was 1.31% (inactive).

As for `COc1ccc(CCNC(=O)C(=O)NCC2OCCN2S(=O)(=O)c2ccc(F)cc2)cc1OC` (stereo not drawn), the max response was 1.66% (inactive).

As to `Cc1ccc(-n2c(SCC(=O)N/N=C/C=C/c3ccccc3[N+](=O)[O-])nc3ccccc3c2=O)cc1`, the max response is -7.24% (inactive).

With `COCc1ccc(CN2CCC(Oc3ccc(C(=O)NCc4ccccn4)cc3)CC2)o1`, the max response is 17.2% (inactive).

Take `O=C1NC(=O)C(c2ccc(Cl)cc2)N1` (stereo not drawn): the max response is -2.12% (inactive).

Regarding `Cc1ccccc1NC(=O)CN1C(=O)N/C(=C\c2cccn2-c2cccc(C(=O)O)c2)C1=O`, the max response was -9.3% (inactive).

Consider `S=C(NCCc1ccccc1)N1CCCCC1`, for which the max response was 60.3% (active).

Regarding `CCC(=O)N1CCc2cc(S(=O)(=O)CCC(=O)N3CCN(c4ccccc4F)CC3)ccc21`, the max response was 2.85% (inactive).

On to `Cc1nc2ccc(C(=O)N3CCN(c4ccccc4)CC3)cc2s1`, for which the max response is -1.5% (inactive).

As for `O=C(N/N=C/c1cc2c(cc1Br)OCO2)C1COc2ccccc2O1` (stereo not drawn), the max response is 52.6% (active).

As to `COc1ccc(CNc2nccs2)cc1`, the max response was 15.6% (active).

Consider `Cc1cc(Cl)ccc1OCCCC(=O)Nc1cccc(-n2cnnn2)c1`, for which the max response was 1.51% (inactive).

As to `COc1ccc(CC(=O)NCC(=O)N/N=C/c2cc(Br)ccc2OC)cc1`, the max response was -1.85% (inactive).

On to `O=C(CC1SC(=Nc2ccccc2)N(Cc2ccccn2)C1=O)Nc1cccc(Cl)c1` (stereo not drawn), for which the max response was 14.9% (active).

For `Cc1cccc(S(=O)(=O)CC(=O)Nc2nc(-c3ccccc3)cs2)c1`, the max response was -5.29% (inactive).

As to `CCOC(=O)C1C(c2ccc(OC)c(OC)c2)c2c([nH][nH]c2=O)CC1(C)O` (stereo not drawn), the max response was -1.55% (inactive).

As to `COc1ccc(Cc2nc3ccc(C(=O)NCC4CCOCC4)cc3o2)cc1OC`, the max response is 23.6% (active).

Turning to `O=C(NC(=S)Nc1ccccc1N1CCCCC1)c1ccc(F)cc1`, the max response is 4.5% (inactive).

With `O=C(CN1CCN(c2ccc(O)cc2)CC1)NC1CCCc2ccccc21` (stereo not drawn), the max response is -4.39% (inactive).

For the compound `Cc1ccc(CN(CC(=O)NC2CCCCC2)C(=O)c2csnn2)cc1`, the max response was -2.39% (inactive).

`Cc1ccccc1N1C(=O)C(Oc2ccc(Cl)cc2)C1CNCC1CCCO1` (stereo not drawn): the max response was 0.428% (inactive).

Regarding `Cc1c(Cl)c([N+](=O)[O-])nn1CC(=O)NCCCN1CCOCC1`, the max response is -1.84% (inactive).

With `Cc1cc(NC(=O)CSc2nnc(-c3ccc(Cl)s3)o2)no1`, the max response is 5.82% (inactive).

For the compound `O=C(O)C1CCCCC1C(=O)N1CCN(S(=O)(=O)c2ccc(F)cc2)CC1` (stereo not drawn), the max response was -2.39% (inactive).

As for `O=C(NNC(=S)NC1CCCCC1)c1ccccc1Cl`, the max response was 5.48% (inactive).

For the compound `COc1ccc(-c2onc3ccc(C(C)=O)cc23)cc1`, the max response is 2.44% (inactive).

With `CCOC(=O)NNC(=O)c1ccc(Cl)cc1`, the max response was 6.53% (inactive).

Regarding `CC(=O)c1ccc(N2CCN(S(=O)(=O)c3ccc4c(c3)CC(=O)N4C)CC2)cc1`, the max response was 11.5% (inactive).

`CC1CCN(S(=O)(=O)c2ccc3c(c2)n(C)c(=O)n3C)CC1`: the max response was 2.78% (inactive).

Regarding `CCOC(=O)c1ccc(NC(=O)CNC(=O)c2ccco2)cc1`, the max response was -0.716% (inactive).

Regarding `CCOc1ccc(C(C)=O)cc1COC(=O)c1cnc(Cl)c(Cl)c1`, the max response was -0.208% (inactive).

Turning to `O=C1COc2ccc(C(=O)COC(=O)C3CC(O)CN3S(=O)(=O)c3ccc(Cl)cc3)cc2N1` (stereo not drawn), the max response is -1.44% (inactive).

In the case of `Cc1cc(-c2n[nH]c(=S)n2/N=C/C(Br)=C/c2ccccc2)n[nH]1`, the max response was 95.8% (active).

On to `S=c1[nH]nc(-c2cccs2)n1/N=C/c1cccs1`, for which the max response is 8.89% (inactive).

Regarding `COc1ccccc1N1CCN(/N=C\C(Br)=C\c2ccccc2)CC1`, the max response is 21.4% (inactive).

Regarding `CS/C(=C\C(=O)c1ccco1)Nc1ccccc1Cl`, the max response was 38.1% (active).

In the case of `NC(=S)Nc1c(Cl)cccc1Cl`, the max response was 4.66% (inactive).

Regarding `COc1ccc(C(=O)N2CCc3cc(OC)c(OC)cc3C2c2cccc([N+](=O)[O-])c2)cc1` (stereo not drawn), the max response is 0.684% (inactive).

As for `CC(=O)Oc1ccc(N(C(C)=O)S(=O)(=O)c2ccc3ccccc3c2)cc1Br`, the max response is -1.7% (inactive).

Regarding `COc1ccccc1Nc1ncnc2c1oc1ccccc12`, the max response is 22.8% (active).

Take `O=C(Oc1cccc(C(=S)N2CCOCC2)c1)c1cccc(Cl)c1`: the max response was -0.347% (inactive).

In the case of `CCC(Cc1ccccc1)NS(=O)(=O)c1ccc2c(c1)NC(=O)CS2` (stereo not drawn), the max response was 0.995% (inactive).

As for `Cc1ccc2c(cnn2C(=O)CCC(=O)NC2CCCC2)c1`, the max response was 1.35% (inactive).

On to `COC(=O)c1ccccc1SC1CC(=O)N(c2cccc(C)c2)C1=O` (stereo not drawn), for which the max response is -2.47% (inactive).

Turning to `CC(C)(C)NC(=O)CSc1nnc(NC(=O)CCc2ccccc2)s1`, the max response is -0.182% (inactive).

In the case of `Cn1c(CCCOc2ccc(Cl)cc2Cl)n[nH]c1=S`, the max response is 16.1% (active).

With `Cc1ccc(C(=O)N2CCCC2)c(F)c1F`, the max response was -2.63% (inactive).

Turning to `O=S(=O)(Nc1cccc2cccnc12)c1cccc2cccnc12`, the max response was -4.18% (inactive).

In the case of `O=C(c1c(F)cccc1F)N1CCN(S(=O)(=O)c2ccc3c(c2)OCCO3)CC1`, the max response was 13.2% (inactive).

Consider `CNC(=O)CN1C(=O)NC(c2ccccc2)(c2ccccc2)C1=O`, for which the max response was -2.25% (inactive).

For `COc1ccc(-c2nc3n(c(=O)c2C#N)CCS3)c(OC)c1`, the max response is -3.87% (inactive).

With `COC(=O)c1ccc(OCC(=O)NC(C)(C)C)cc1`, the max response is 31.4% (active).

As for `CC1CCN(C(=S)c2cccc([N+](=O)[O-])c2)CC1`, the max response was -0.525% (inactive).

On to `COc1cc(C(=O)OCC(=O)NC(C)CCc2ccccc2)cc(OC)c1OC` (stereo not drawn), for which the max response is -8.18% (inactive).

Regarding `CCNS(=O)(=O)c1ccc(CCC(=O)N2CCN(c3ccc(OC)cc3)CC2)cc1`, the max response was 2.4% (inactive).

Take `COCCCNS(=O)(=O)c1cccc(S(=O)(=O)c2cccc(S(=O)(=O)NCCCOC)c2)c1`: the max response is -2.51% (inactive).

On to `COc1ccccc1OCCCC(=O)Nc1ccc2c(c1)OCCO2`, for which the max response is 32.1% (active).

Regarding `CCOc1ccccc1N1CCN(C(=S)Nc2ccc(S(N)(=O)=O)cc2)CC1`, the max response was -1.52% (inactive).

Turning to `COc1cccc(NC(=O)C(C)Oc2ccccc2)c1` (stereo not drawn), the max response is 4.2% (inactive).

In the case of `CC(C)(C)NC(=O)NC(=O)COC(=O)CCC1CCCCC1`, the max response was -2.12% (inactive).

Take `Cc1ccc(C(NC(=O)N2CCCC2)C(Cl)(Cl)Cl)cc1F` (stereo not drawn): the max response is 10.7% (inactive).

`CC(C)OCCCNc1ncnc2c1[nH]c1ccc(F)cc12`: the max response is 39% (active).

With `Cc1cc(SCc2c(F)cccc2Cl)nc(=O)[nH]1`, the max response was 6.03% (inactive).

For `CCCCn1nc(C(=O)Nc2ccc(S(=O)(=O)Nc3ncccn3)cc2)c2ccccc2c1=O`, the max response is -8.36% (inactive).

On to `Clc1cc(NC2CCCCC2)ncn1`, for which the max response is 3.36% (inactive).

For `COc1ccc(N2CCN(C(=O)/C(C#N)=C/c3ccccc3)CC2)cc1`, the max response was 14.2% (active).

With `CCC(=O)NC(=Nc1nc2ccccc2s1)NC(=O)CC`, the max response was 28.7% (active).

`Cc1ccc2cc(C)c(N3CCC(C)CC3)nc2c1`: the max response is 23.2% (active).

Consider `CN(C)CCCN(C(=O)c1ccc(S(=O)(=O)N2CCCc3ccccc32)cc1)c1nc2ccc(F)cc2s1`, for which the max response is 0.524% (inactive).

Regarding `NC(=S)N/N=C/c1coc2cc(Cl)ccc2c1=O`, the max response is -4.85% (inactive).

For `OCCCNc1nccc(-c2cc(Nc3cccc(Cl)c3)ncn2)n1`, the max response is 26.9% (active).

As to `Cc1nc2cc(C(F)(F)F)ccc2n1CCNc1nc(-c2cc(Cl)c(N)c(Cl)c2)cs1`, the max response is -1.25% (inactive).

As for `CCOC(=O)c1ccccc1NS(=O)(=O)c1c(C)nc2sccn2c1=O`, the max response is -3.59% (inactive).

For the compound `CCCCCCC(=O)Nc1nc(C)c(-c2csc(Nc3cccc(OC)c3)n2)s1`, the max response is -1.06% (inactive).

Regarding `Cc1ccc2nc(C)cc(N/N=C/c3ccc(F)cc3)c2c1`, the max response is -2.09% (inactive).

For the compound `COc1ccccc1NC(=O)CCC(=O)OC(C)C(=O)c1ccccc1` (stereo not drawn), the max response was -2.18% (inactive).

Regarding `O=S(=O)(NC1CC1)c1ccc2c3c(cccc13)CC2`, the max response was -1.96% (inactive).

As for `O=C(NC1CCCC1)c1ccc(Br)s1`, the max response is 19.5% (active).

Turning to `CC1(C)Cc2c(sc(NC(=O)C(=O)N3CCOCC3)c2C#N)CO1`, the max response is -9.16% (inactive).

On to `Cc1ccc(C2=C/C(=C\c3cccnc3)C(=O)O2)cc1`, for which the max response is -1.01% (inactive).

Consider `CCCc1cc(=O)oc2cc(OCC(=O)Nc3ccc(CN4CCOCC4)cc3)c(Cl)cc12`, for which the max response is -3.2% (inactive).

Regarding `O=C(Nc1ccccc1C(=O)O)c1cc(S(=O)(=O)N2CCCCC2)cs1`, the max response is -3.51% (inactive).

On to `O=C(N/N=C/c1cccnc1)c1ccc(NC(=O)c2ccc(F)cc2)cc1`, for which the max response is -1.26% (inactive).

For the compound `COc1ccc(C(=S)Nc2ccccc2)cc1`, the max response is 37.3% (active).

Take `COc1ccc(NC(=O)C2C3CCC(O3)C2C(=O)O)cc1OC` (stereo not drawn): the max response was -2.93% (inactive).

`CCC(C)C(NC(=O)C1CCC(=O)N1C(=O)OCc1ccccc1)C(=O)NC(C(=O)N1CCCC1C(N)=O)C(C)CC` (stereo not drawn): the max response is -2.75% (inactive).

With `O=C(Nc1ccc(Cl)cc1)c1cccc(OC(=S)N2CCOCC2)c1`, the max response was 21.3% (inactive).

`Cc1nnc(NC(=O)Nc2ccc(Cl)c(Cl)c2)s1`: the max response is -2.3% (inactive).

Take `Cc1cc(C(=O)NCCc2ccc(Cl)cc2)n(-c2ccccc2)n1`: the max response was -0.868% (inactive).

Consider `CC(=O)c1cc(C#N)c(SCC(=O)Nc2nccs2)nc1C`, for which the max response is 24.6% (active).

On to `COC(=O)c1sc(-c2ccc(C(C)(C)C)cc2)cc1NC(=O)/C=C/C(=O)O`, for which the max response was 45.7% (active).

Turning to `CCOc1ccccc1NC(=S)NC(=O)CCc1ccccc1`, the max response was 1.38% (inactive).

Turning to `CN1C/C(=C/c2cccs2)C(=O)/C(=C\c2cccs2)C1`, the max response was 35.9% (active).

Regarding `Cc1cc(Cl)ccc1OCc1nc(-c2ccncc2)no1`, the max response was 35.5% (active).

Turning to `Cc1ccc(N2C(=O)SC(N(CC(=O)O)c3ccc(C)cc3)C2=O)cc1` (stereo not drawn), the max response was 5.36% (inactive).

For `C/C(=N\NC(=O)NC1CCCCC1)c1ccc(OC(F)F)cc1OC(F)F`, the max response was 9.08% (inactive).
